Compound activity deposited in PubChem BioAssay by several laboratories.
Rce1 inhib: blocks yeast Ras-converting enzyme | actives 0.27% (n = 290,000) | calls only | yeast membranes, quenched prenylated peptide cleavage fluorescence;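 active = fall in fluorescence gain of 50% or more versus controls, with final raw signal at or below 3038400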
Efflux pump inh: inhibitors of Candida antifungal efflux pumps expressed in yeast; inhibition, % at 10 µM; S. cerevisiae Candida pump triplex, Nile Red efflux; actives 0.44% (n = 330,000);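 active = plate passing quality check with inhibition over a set limit, or well fluorescence over plate mean plus 4 SD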;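 note: Nile Red retained in pooled yeast measured as flow cytometry median fluorescence; higher means more Nile Red kept so more efflux inhibition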
V-ATPase pH: yeast V-ATPase proton transport regulation by pHLuorin; S. cerevisiae, pHLuorin cytosolic pH fluorescence; response, % at 10 µM; actives 0.37% (n = 350,000); AID 504577; in the data active = response mostly above about 7.3%, no sharp cut-off; inactive = mostly below about 5.4%; note: actives read high
NPR2 activator: GC-B (human) receptor activation; P20594; HEK293-GC-B cells, CNP EC30, cGMP TR-FRET; 0% at EC30 CNP, 100% saturating CNP; activation, % at 10 µM; actives 0.11% (n = 370,000); AID 1920062;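 active = activation at 10 µM reaching about 35% in either raw or pattern-adjusted values, limit read from the data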
NSD2 inh: blocks human histone methyltransferase NSD2 | O96028 | NSD2 peptide methylation, AlphaScreen, 120 min | inhibition, % at 12.5 µM | actives 0.54% (n = 310,000); in the data active = inhibition above about 50%
NPR1 activator: GC-A (human) enzyme activation; P16066; HEK293 GC-A cells, cGMP TR-FRET, EC30 ANP; 0% at EC30 ANP, 100% saturating ANP; activation, % at 10 µM; actives 0.14% (n = 370,000); in the data active = activation above about 40%
Of the large screens only hits and unclear results are named; the others gave an inactive call. Rows were chosen to be rich in hits. Some 1.6% of all compounds tested hit in one or more screens of this group.

Cc1ccc(S(=O)(=O)N(C)[C@H]2C[C@H]3c4cc(-c5ccccc5C)ccc4CCN3C[C@H]2[C@H](C)O)cc1	none (no result: Rce1 inhib, Efflux pump inh, V-ATPase pH, NSD2 inh)
C=CCN1[C@H](C)COc2cccc(F)c2S1(=O)=O	none (no result: Rce1 inhib, Efflux pump inh, V-ATPase pH, NSD2 inh)
O=C(NCC(c1ccco1)N1CCCC1)c1ccc(-n2cccn2)cc1 (stereo not given)	none (no result: Rce1 inhib)
CCC1CCCCN1S(=O)(=O)c1ccc(NC(=O)c2nc(S(C)(=O)=O)ncc2Cl)cc1 (stereo not given)	NPR1 activator 42.4
c1ccc(CCNc2ccnc3cc4ccccc4cc23)cc1	Rce1 inhib active (no result: Efflux pump inh)
Cc1cc(-c2ccccc2)n2ncc(-c3ccccc3)c2n1	none
O=C(CBr)Nc1c2c(nn1-c1ccccc1)CSC2	V-ATPase pH 11.0
CN(C)c1ccc(C=c2c3ccccc3n3c2cc(-c2ccccc2)[n+]3C)cc1	none (no result: Rce1 inhib, Efflux pump inh)
Cc1ccc(C(=O)OCC(=O)N2CCOCC2)cc1	none
COc1ccc(Oc2c(-c3ccc(O)cc3O)n[nH]c2C)cc1	NPR1 activator 44
Cc1ccc(S(=O)(=O)ON2C(=O)c3ccccc3C2=O)c(C)c1	V-ATPase pH 8.1, NPR2 activator 45.6, NPR1 activator 40.6 (no result: Rce1 inhib)
c1ccc(-c2nnc(-c3ccccc3)c(-c3c[nH]c4ccccc34)n2)cc1	none
COc1ccc(-c2cc(C(F)(F)F)n3nc(C(=O)N4CCCC4)cc3n2)cc1	none
CC(C)Nc1ccc(Nc2ccnc3cc4ccccc4cc23)cc1	none (no result: NSD2 inh)
c1ccc(-n2c(SCc3cccc4ccccc34)nnc2-c2ccccn2)cc1	none (no result: Rce1 inhib, Efflux pump inh, V-ATPase pH)
CCOC(=O)C1=C(C)OC(N)=C(C#N)C1c1cc2c(cc1[N+](=O)[O-])OCO2 (stereo not given)	Rce1 inhib active
CC(=O)OC1CCC2(C)C(COc3ccc4ccc(=O)oc4c3)C(C)(O)CCC2C1(C)C (stereo not given)	Rce1 inhib active
O=C(N/N=C/c1cn(Cc2ccccc2)c2ccccc12)c1cc(O)cc(O)c1	Rce1 inhib active
Cc1ccc(S(=O)(=O)N2CCN(C(=O)c3ccc4nc[nH]c4c3)CC2)cc1	V-ATPase pH 15
CCOc1ccc(C(=O)C(CCC(CN(C)C)C(=O)c2ccc(OCC)cc2)CN(C)C)cc1 (stereo not given)	V-ATPase pH 9.6 (no result: Efflux pump inh)
COC(=O)c1cc(C(c2ccccc2O)C2CCC(C)(C)O2)n2ccccc12 (stereo not given)	none (no result: Rce1 inhib, Efflux pump inh, V-ATPase pH, NSD2 inh)
O=c1n(Cc2ccccc2Cl)c2sc3c(c2c2ncnn12)CCCC3	NPR2 activator 39 (no result: Rce1 inhib, Efflux pump inh, NSD2 inh)
C/C(C=NNC(=O)CSc1nc2ccccc2n1C)=C\c1ccccc1	none (no result: Rce1 inhib, Efflux pump inh, V-ATPase pH)
CC1CCN(c2oc(-c3ccc(F)cc3)nc2C#N)CC1	Rce1 inhib active
O=c1[nH]c(Nc2ccccc2Cl)cc2ccccc12	none (no result: NSD2 inh)
Fc1ccc(/C=C/c2nnc(-c3cccs3)o2)cc1	NSD2 inh 51.2 (no result: Rce1 inhib)
O=C(CN1C(=O)CCSc2ccccc21)Nc1ccc(F)cc1F	none (no result: Rce1 inhib, Efflux pump inh, V-ATPase pH)
CC1(C)CC(=O)C=C(Nc2ccc(F)cc2)C1	V-ATPase pH 13.9
COC(=O)C1CN(Cc2cn(CCOC(C)=O)nn2)CCS(=O)(=O)N1Cc1ccc(OC)cc1 (stereo not given)	none (no result: Rce1 inhib, Efflux pump inh, V-ATPase pH, NSD2 inh)
CCOC(=O)c1c(NC(=O)CSc2ncccn2)sc2c1CC(C)(C)NC2(C)C	none
CC(C)C(NC(=O)c1ccco1)C(=O)NCC(c1ccco1)N1CCCCC1 (stereo not given)	Rce1 inhib active
Nc1cccc2cc(S(=O)(=O)O)ccc12	NSD2 inh 129 (no result: Rce1 inhib, Efflux pump inh)
O=S(=O)(c1ccccc1)N1CCN(S(=O)(=O)c2ccc(F)cc2)CC1	none
C=CCN1C(=O)[C@@H](CC(=O)NCC23CC4CC(CC(C4)C2)C3)[C@]2(C(=O)OCC)CCCCC/C=C/12	none (no result: Rce1 inhib, Efflux pump inh, V-ATPase pH, NSD2 inh)
CC1=C2NC(N)=[N+](Cc3ccc4c(c3)OCO4)CC2n2c(=O)n(-c3ccccc3)c(=O)n2C1 (stereo not given)	none (no result: Rce1 inhib, Efflux pump inh, V-ATPase pH, NSD2 inh)
COC(=O)C1CN(Cc2ccccc2)CCS(=O)(=O)N1Cc1ccc(C)cc1 (stereo not given)	none (no result: Rce1 inhib, Efflux pump inh, V-ATPase pH, NSD2 inh)
CC(=O)Nc1ccc(CNc2ncnc3ccc(-c4c(C)noc4C)cc23)cc1	NPR2 activator 41 (no result: Rce1 inhib, NSD2 inh)
